Compound activity as filed in PubChem.
Dicer processing: blocks human Dicer maturation of pre-miR-21; Q9UPY3; cat-ELCCA pre-miR-21 Dicer processing, chemiluminescence; stronger effect = higher value; z-score at 25 µM; 47,000 compounds, 6% hits; in the data active means z-score above about 3, passing the limit was not always enough;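 further: plate controls were vehicle for no effect and no enzyme for full effect; higher signal means more uncleaved substrate so more Dicer inhibition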
* = called active by the depositor. Only a selection was taken, and hits are over-represented in it overall.

SMILES | Dicer processing
CCN1C(=O)C2(/C(=C(/O)c3ccc(OC)c(C)c3)C(=O)C(=O)N2CCCN(C)C)c2ccccc21 (configuration not stated) | -0.67
COC(=O)c1c(C)nc(C)c(C(=O)OC)c1-c1csc(S(=O)(=O)N2CCOCC2)c1 | 1.48
CC(C)(C)OC(=O)C(C)(C)Sc1nc(-c2ccccc2)c(-c2ccccc2)o1 | -0.76
N#Cc1nc(-c2ccc(F)cc2)oc1N1CCOCC1 | -0.48
CCOC(=O)CSc1nc2ccccc2[nH]1 | -0.04
Cc1ccc(-c2nn3c(C)nnc3s2)cc1NC(=O)c1ccc([N+](=O)[O-])o1 | 0.49
O=C(c1cccnc1)N(c1ccc2oc(=O)sc2c1)S(=O)(=O)c1ccc(Br)cc1 | 10.9*
COc1ccc(Cc2nc(S(=O)(=O)c3ccc(C)cc3)c(N3CCOCC3)o2)cc1 | 2.51
COC(=O)c1ccc(Cn2c(C)cc(C)[n+]2C)o1 | 2.85
CCCN1C(=O)C2(/C(=C(/O)c3ccc(F)cc3)C(=O)C(=O)N2CCN(C)C)c2ccccc21 (configuration not stated) | 2.28
FC(F)(F)c1cccc(N=Cc2c(-c3ccccc3)nc3n2CCS3)c1 | 2.74
COc1ccc(OC(=O)c2c(C)nn(-c3ccccc3)c2C)cc1 | 0.4
Cn1c(NCc2ccc(F)cc2)cc(=O)n(C)c1=O | -0.02
CC(C)(C)OC(=O)NC1CCN(C(=O)Nc2ccc(F)cc2F)CC1 | 0.45
Cc1ccc2c(c1)-c1cc(C)nn1C(c1ccc(O)cc1O)N2 (configuration not stated) | 3.71*
O=C(Nc1nc2c(Br)cc(Br)cc2c(=O)s1)c1cccs1 | 0.71
Cc1nnc2sc(-c3cccc(N)c3)nn12 | -0.5
CCOC(=O)c1c(C)n(C)c2cc(CN(C)C)c(O)c(S(=O)(=O)c3ccccc3)c12 | 3.8*
CCCS(=O)(=O)c1c(S(=O)(=O)CCC)c2ccccn2c1C(=O)c1ccc(F)cc1 | 5.04*
O=C(c1nc(SCc2ccc(Cl)cc2)n2ccccc12)C(F)(F)F | 1.35
N#C/C(=N\Nc1ccc(Cl)cc1Cl)C(=O)c1ccc(Cl)cc1 | 74.5
COc1ccc(C2CC(=O)C3=C(C2)Nc2ncnn2C3c2ccccc2)cc1 (configuration not stated) | 2.9
O=C1NC(c2ccccc2Cl)Nc2sc3c(c21)CCN(Cc1ccccc1)C3 (configuration not stated) | 1.91
CCOC(=O)c1cnn(-c2ncnc3c2cnn3C)c1C(F)(F)F | 0.96
CN(CCOC(=O)c1cc2ccccc2o1)C(C)(C)C | 2.67
SMILES | Dicer processing
Cc1ccnc(Nc2nc(-c3c(C)nc4ccccn34)cs2)c1 | 3.09*
NCC(c1ccccc1)c1ccc2c(c1)OCCO2 (configuration not stated) | -0.74
O=C(/C=C/Sc1ccccn1)c1ccc(Br)cc1 | 3.03*
C=CCNC(=S)NNC(=O)c1ccc2ncccc2c1 | -0.17
CCOC(=O)C1=C(C)Nc2nc3ccccc3n2C1c1cccc(C)c1 (configuration not stated) | -0.02
O=C(CSc1ccc(Cl)cc1)Nc1ccc(F)cc1 | -0.6
O=C1CC(C(=O)Nc2cccc(F)c2)n2c(nc3ccccc32)N1 (configuration not stated) | -0.23
O=C(Nc1ccc(Cl)cc1)OCCSCc1ccc2nc(C(F)(F)F)ccc2c1 | -0.91
Cc1ccc(C)c(C(=O)CC2(O)C(=O)Nc3ccc(C)cc32)c1 (configuration not stated) | 0.87
Cc1cc(C)c2c(C)c(C(=O)NN)sc2n1 | -1.45
Fc1cccc(NC(=S)NN=C2CCCCCC2)c1 | 4.2*
CCOC(=O)C(C(=O)OCC)=C(Nc1ccc(Cl)cc1)SC | 0.39
Cc1cc2n(n1)C(c1cccc(O)c1O)Nc1ccccc1-2 (configuration not stated) | 20.9*
CN1c2ccsc2C(=O)/C(=N\Nc2ccccc2Cl)S1(=O)=O | 0.02
COC(=O)CN1C(=O)C(=O)c2ccccc21 | -1.62
Cc1cccc(C)c1NC(=S)NNC(=O)c1ccccc1C1=NCCCN1 | 0.71
Nc1nc(-c2ccc(Cl)cc2)nn1S(=O)(=O)c1ccccc1 | 1.76
CCOC(=O)c1c(CN(C)C)n(C)c2cc(Br)c(O)c(CN(C)C)c12 | 1.91
COC(=O)c1nc2nc(C)cc(C)n2n1 | 2.75
CC(C)n1nnc2cc(C(=O)Nc3ccc(Cl)cc3)ccc21 | -0.49
CCOC(=O)C1=C(C)NC2=C(C(=O)CC(C)(C)C2)C1c1ccccc1OCC (configuration not stated) | -0.86
O=c1cc(CSc2nnc(SCC3CC3)s2)c2ccc(O)cc2o1 | -0.54
O=C(Nc1ccc(Br)cc1)c1cc2n(n1)C(C(F)(F)F)CC(c1cccs1)N2 (configuration not stated) | 0.96
N=Nc1c(O)[nH]c2ccc(Br)cc12 | 0.8
CCOC(=O)N(/N=C/c1sc2ccccc2c1C)SC(Cl)(Cl)Cl | -1.19
SMILES | Dicer processing
NNC(=O)Cn1nc2n(c1=O)-c1ccccc1SC2 | 4.14*
COc1ccc2cc(C(=O)c3ccc(Cl)cc3)oc2c1 | 1.4
Clc1ccc(-c2cc(-c3csc(Nc4ccccc4Cl)n3)on2)c(Cl)c1 | 0.9
O=C(O)/C=C\C(=O)NCc1csc2ccccc12 | 5.35*
COc1ccc(OC(C)c2nc(-c3ccc(C)cc3)no2)cc1 (configuration not stated) | -1.67
Nc1cc(N)nc(SCCC(=O)O)n1 | 3.34*
CC(=NCc1cccc(CN=C(C)c2ccccc2O)c1)c1ccccc1O | 1.89
C=CCOC(=O)C1=C(C)NC2=C(C(=O)CCC2)C1c1ccc(C(=O)OC)cc1 (configuration not stated) | -0.52
COC(=O)C1=C(C(=O)OC)SC(=C2C(=S)C(C)(C)N(C(C)=O)c3ccc(C)cc32)S1 | 1.55
Cc1c(S(=O)(=O)Nc2ccccc2Cl)sc2ccc(Cl)cc12 | 4.63*
Fc1ccc(NCn2nnc3cc(Cl)ccc32)cc1 | 1.02
CSc1nnc(-c2ccc(Br)s2)n1C | -1.5
Cn1c(=O)c2c(ncn2CC(=O)N2CCCCC2)n(C)c1=O | 0.77
CC1(C)CC(=O)C=C(SCc2cccc(Cl)c2)S1 | 4.51*
COc1ccc(CN2CCN(Cc3cc(Br)ccc3OC)CC2)cc1 | 0.33
CC(C)C(=O)N(c1ccc2oc(=O)sc2c1)S(=O)(=O)c1ccccc1 | 2.56
O=c1c(C(F)(F)F)cccn1Cc1ccc(Cl)cc1 | -0.67
Cc1nc(Nc2ncc3c(n2)CC(c2ccc(F)cc2)CC3=O)nc2ccccc12 (configuration not stated) | 0.38
O=C1C=C(NCc2ccco2)CC(c2ccccc2)C1 (configuration not stated) | 1.18
C=CCN(c1ccccc1C(=O)NCC(=O)O)S(=O)(=O)c1ccccc1Cl | -0.43
COc1ccc(NS(=O)(=O)c2ccc(Br)cc2)cc1 | 2.27
CCOc1ccccc1OCc1nn2c(Cc3ccccc3)nnc2s1 | -0.37
CC(=O)c1cc(-c2ccc(Cl)cc2)oc1C | -3.04
COc1ccc(O)c(C2=NN3C(C2)c2ccccc2OC3c2cc(OC)ccc2OC)c1 (configuration not stated) | 1.7
Oc1ccccc1-c1nc(/C=C/c2cccs2)nn1-c1ccccc1 | 2.96
CCOC(=O)COc1ccc2c(-c3ccccc3)cc(=O)oc2c1 | 1.08
Cc1ccc(CSc2nc3ncccc3[nH]2)cc1 | 4.27*
CN(C)CCN(Cc1ccccc1)C(=O)C(C(=O)c1ccccc1)n1ccccc1=O (configuration not stated) | -0.66
